Hits are enriched below; roughly 8.8% of the tested compounds scored in any of these assays.
IL-1B inflam inh – inhibitors of inflammasome signaling (IL-1 beta secretion); THP-1 LPS/ATP IL-1B secretion, AlphaLISA, 16 h; stronger effect = lower value; activity change, % at 57.5 µM; 360,000 compounds, 4.7% hits; AID 743279; in the data active means activity change below about -50%; inconclusive means mostly about -30% to -49%
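Secreted IL-1B measured by AlphaLISA bead assay after 16 h compound exposure of THP-1 cells; compounds (final up to 57.5 uM) added 1 h before LPS (250 ng/mL) and ATP (1.25 mM) stimulation; lower signal means less secretion.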
HT1080 IDH1KD tx – kills HT-1080 cells with IDH1 knockdown; HT-1080 IDH1 knockdown viability, ATP luminescence, 48 h; Potency, µM (titrated, usually from 46.1 µM), for inactives: at the top dose activity, negative = toxicity, hits mostly cytotoxic; 360,000 compounds, 2% hits; AID 686971;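 further: potency means the concentration at half of the fitted maximal effect; 0% = DMSO wells and -100% = cell-free medium wells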
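Cytotoxicity counter-line: IDH1KD HT-1080, 48 h, CellTiter-Glo. Curves classed by r2, magnitude and activity.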
KB-V1 cytotox – kills drug-selected multidrug resistant KB-V1 cells; 400,000 compounds, 3.4% hits; KB-V1 MDR cells viability, CellTiter-Glo, 72 h; Potency, µM (top dose mostly 46.1 µM), hits mostly cytotoxic; AID 1347076; further: potency means the concentration at half of the fitted maximal effect; nearly all actives have a fitted effect of over 60% in size
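Cytotoxicity via CellTiter-Glo luminescence after 72 h compound exposure at 37 degrees C. Cells: drug-selected KB-V1 line, DMEM phenol-red free plus 10% FBS. Compounds tested at multiple concentrations; normalized data fitted to concentration-effect curves.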
KB-3-1 tox – kills parental KB-3-1 adenocarcinoma cells | KB-3-1 viability, CellTiter-Glo ATP luminescence, 72 h | Potency, µM (series often up to 46.1 µM), actives largely listed as cytotoxic | 400,000 compounds, 1.4% hits; further: potency means the concentration at half of the fitted maximal effect; nearly all actives have a fitted effect of over 60% in size
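Cytotoxicity measured as CellTiter-Glo luminescence after 72 h at 37 C. Compound titrations were pinned onto drug-naive KB-3-1 parental adenocarcinoma cells grown in DMEM with 10% FBS, and normalized data fitted to concentration-response curves.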
HT1080NT lethal – kills 2HG-producing HT-1080-NT fibrosarcoma cells; HT-1080-NT fibrosarcoma viability, CellTiter-Glo ATP luminescence, 48 h; Potency, µM (top dose mostly 46.1 µM), inactives show at the highest dose activity, negative = less viability, actives largely listed as cytotoxic; 360,000 compounds, 1.6% hits; AID 686970;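 further: NT is the 2HG producing partner of a matched IDH1 knockdown line; potency means the concentration at half of the fitted maximal effect; 0% = DMSO-treated cells and -100% = media-only wells without cells; nearly all actives have a fitted effect of over 55% in size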
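Viability by CellTiter-Glo luminescence after 48 h compound exposure at 37C of HT-1080-NT cells (750/well, RPMI, 5% FBS). % activity scaled between DMSO wells and medium-only wells, then curve-fitted and categorized by curve class.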
Active calls of the source: *; i = inactive; ? = inconclusive; . = not tested or not shown. Unless noted, the call rests on the fitted dose curve; in most records, active means well fitted curve in the direction sought with a large enough effect; inconclusive means small, poorly fitted or top-dose-only effect, or another doubt; inactive means no such curve, though single readings can be large; an effect the other way counts as inactive or inconclusive. Unless noted, on the % scale 0 is the no-effect control and ±100 the full control effect.

SMILES | IL-1B inflam inh | HT1080 IDH1KD tx | KB-V1 cytotox | KB-3-1 tox | HT1080NT lethal
CC(=O)N1CCN(Cc2cc(=O)oc3ccc4ccccc4c23)CC1 | -4 | -5% | ? | i | -15%
O=C(COc1ccc(Cl)cc1)c1ccc(O)cc1O | -67* | -15% | i | i | -14%
COc1ccc(/C=N/NC(=O)c2cccc(COCC(F)(F)C(F)F)c2)cc1 | -8 | ? | 23µM* | i | -11%
O=C(COCc1cc(-c2ccc3c(c2)OCO3)on1)NCc1ccccc1Cl | . | . | i | i | .
COC(=O)C1=C(C)N(CC2CC2)C(=NCc2cccc(C(F)(F)F)c2)N[C@H]1c1ccccc1 | -58* | -7% | i | i | -19%
Cc1cc(C)c(C#N)c(N2CCN(Cc3ccc4c(c3)OCO4)CC2)n1 | -21 | 0% | ? | i | -1%
O=Cc1cc(Br)c(OC(=O)N2CCOCC2)c(Br)c1 | 13 | -2% | i | i | 2%
CCOc1ccc(-n2c(C)c(C(=O)OC)c3cc(O)ccc32)cc1 | -2 | -1% | i | i | -5%
CC1=C(CC(=O)c2ccc(Cl)cc2)C(=O)c2ccccc2C1=O | 10 | 11µM* | 16µM* | ? | ?
Cc1ccc(Oc2coc3cc(OC(=O)c4cccs4)ccc3c2=O)cc1 | 15 | -4% | i | i | 2%
COc1ccc(/C=C2\SC(=S)N(C(C)C(=O)NC3C=CS(=O)(=O)C3)C2=O)cc1 (stereo not given) | -61* | -18% | i | i | 5%
Cc1ccc(NC(=O)C2CCCN(c3nc4ccccc4s3)C2)c(C)c1 (stereo not given) | . | . | i | i | .
COc1ccc(NC(=O)c2cc(S(=O)(=O)Nc3ccc(OC)cc3)cs2)cc1 | -12 | -5% | 21µM* | i | -1%
Cc1nn(Cc2ccc(Cl)c(Cl)c2)c(C)c1NC(=O)c1cc(-c2ccco2)on1 | -4 | ? | 5.2µM* | ? | -18%
Cc1ccc(S(=O)(=O)NCc2ccccc2)cc1C(=O)N1CCN(S(=O)(=O)c2ccccc2)CC1 | 14 | -5% | i | i | 3%
CN(C)c1ccc(-c2ccnc3c2CC(C)(C(=O)Nc2ccc(Cl)c(C(F)(F)F)c2)O3)cc1 (stereo not given) | -20 | ? | ? | 16µM* | ?
Cc1cccc2sc(N(CCN3CCOCC3)C(=O)CCS(=O)(=O)c3ccccc3)nc12 | -98* | -10% | i | i | -12%
Nc1[nH]c(=O)nc2c1ncn2C1OC(CO)C(O)C1O (stereo not given) | . | . | i | i | .
CCOC(=O)[C@]12CCC=C1N(Cc1cccc3ccccc13)C(=O)[C@H](CC(=O)N1CCSCC1)C2 | -11 | -22% | ? | i | ?
CC1CCCCN1C(=O)c1cccc(NC2=C(Cl)C(=O)N(Cc3ccccc3)C2=O)c1 (stereo not given) | -88* | ? | ? | ? | ?
CCCc1c(-c2cccc(Br)c2)ncn1Cc1ccccc1OC | -17 | ? | 18µM* | ? | ?
COc1ccc(OC)c(NC(=O)c2c3c(nc4ccccc24)CCC3)c1 | 30 | -11% | 6.5µM* | i | 1%
Cc1ccc(NC(=O)CN2CCSc3ccc(S(=O)(=O)N4CCCC4)cc32)cc1 | . | . | 12µM* | i | .
Cc1cc(CN(C)Cc2cn(C)nc2-c2ccc(Oc3ccccc3)cc2)on1 | -27 | -11% | 9.2µM* | i | 0%
CC[C@]12c3[nH]c4ccc(OC)cc4c3CCN1C(=O)C(CC(=O)NC/C=C(\C)CCC=C(C)C)C[C@@H]2C(=O)N1CCN(C(=O)c2ccco2)CC1 (stereo not given in full) | -53* | -16% | i | i | -5%
SMILES | IL-1B inflam inh | HT1080 IDH1KD tx | KB-V1 cytotox | KB-3-1 tox | HT1080NT lethal
CC(C)c1ccccc1NC(=O)CNCCOc1ccccc1F | 0 | -6% | i | i | -2%
CC(=O)C[n+]1cccc2cc(Cl)ccc21 | . | . | i | i | .
CC(=O)ON=C1C=CC(=C(C#N)c2ccccc2)C=C1 | -111* | 5.8µM* | 7.3µM* | 3.7µM* | 7.3µM*
NC(c1csc(Nc2cc(NCCCO)ncn2)n1)c1ccccc1Cl (stereo not given) | -56* | ? | i | i | ?
Cc1cc(C)nc(SCC(=O)Nc2ncc(Cc3cccc(Cl)c3)s2)n1 | 1 | ? | 4.6µM* | i | -9%
NC(Cc1ccc(F)cc1)c1csc(Nc2nccc(C(F)(F)F)n2)n1 (stereo not given) | -59* | 15µM* | i | i | 23µM*
COc1ccc2[nH]c(O)c(N=O)c2c1 | -26 | 14% | i | i | 10%
Cc1cc(C)nc(N2CCCC(C(=O)Nc3cc(F)ccc3C)C2)n1 (stereo not given) | 28 | -2% | 16µM* | i | 2%
Cc1ccc(C(=O)c2cc([N+](=O)[O-])ccc2N2CCOCC2)cc1 | 36 | 7.3µM* | 0.82µM* | 2.1µM* | 5.2µM*
Cc1noc(C)c1CSCc1ccc(Cl)cc1 | 0 | 14% | i | i | 10%
CCCCN(C=O)c1c(CC)nc2ccc(C(=O)N3CCCCC3)cn12 | -2 | 2% | i | i | 17%
Cc1cc(=O)n2c3ccccc3n(CC(O)CN3CCCC3)c2c1C#N (stereo not given) | -65* | ? | ? | i | ?
COC(=O)c1nc2n(n1)C(c1cccc(Cl)c1)C1=C(CCCC1=O)N2 (stereo not given) | -2 | 4% | i | i | -8%
COCCn1c(SCC(=O)N2CC(=O)Nc3ccccc32)nc2ccccc2c1=O | -1 | 4% | i | i | 1%
COc1ccc(C(=O)/C=C/c2ccsc2)cc1CSCC(=O)O | -69* | -2% | i | i | -8%
COc1ccc(CCN2C(=O)COc3ccccc3C2C(=O)NC(C)(C)C)cc1OC (stereo not given) | -3 | 23% | i | i | 5%
O=c1[nH]nc(Br)c(=O)n1C(c1ccccc1)c1ccccc1 | -5 | -10% | 23µM* | ? | -6%
O=C(Nc1nnc(C2CC2)s1)c1cc([N+](=O)[O-])ccc1N1CCCCC1 | 0 | -27% | ? | i | -21%
COc1ccc(OCCn2nnc3sc4c(c3c2=O)CCCC4)cc1 | . | . | i | i | .
COc1ccc(Nc2ncnc3sc4c(c23)CCCC4)cc1 | . | . | i | i | .
COC(CNC(=O)c1cc(-c2ccncc2)nc2ccc(S(=O)(=O)N3CCOCC3)cc12)OC | -3 | -6% | i | i | 4%
COc1ccc(-c2n[nH]c(C(F)(F)F)c2-c2cc3ccccc3o2)c(O)c1 | -54* | ? | 18µM* | i | ?

From PubChem
